Source: ChEMBL document CHEMBL2218924, “A broad activity screen in support of a chemogenomic map for kinase signalling research and drug discovery” (Biochem J, 2013)

Assays:
[1] = target: T1, Serine/threonine-protein kinase 17A (Homo sapiens) (UniProt Q9UEE5); conditions: at 1 µM
T1 sequence (whole entry): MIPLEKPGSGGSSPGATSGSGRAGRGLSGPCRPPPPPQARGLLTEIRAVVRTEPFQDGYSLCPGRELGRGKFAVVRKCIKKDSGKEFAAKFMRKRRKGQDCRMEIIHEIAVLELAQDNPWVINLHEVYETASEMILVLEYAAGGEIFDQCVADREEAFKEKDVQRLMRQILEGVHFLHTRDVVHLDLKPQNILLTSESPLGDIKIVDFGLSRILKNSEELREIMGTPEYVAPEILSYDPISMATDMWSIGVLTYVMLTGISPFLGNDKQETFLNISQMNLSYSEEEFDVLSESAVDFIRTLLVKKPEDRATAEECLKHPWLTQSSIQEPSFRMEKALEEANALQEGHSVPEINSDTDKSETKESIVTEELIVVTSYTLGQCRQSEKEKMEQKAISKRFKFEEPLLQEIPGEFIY

[2] = target: T1, Serine/threonine-protein kinase 17A (Homo sapiens); conditions: at 10 µM
[3] = target: T2, Dual specificity tyrosine-phosphorylation-regulated kinase 2 (Homo sapiens) (UniProt Q92630); conditions: at 1 µM
T2 sequence (whole entry): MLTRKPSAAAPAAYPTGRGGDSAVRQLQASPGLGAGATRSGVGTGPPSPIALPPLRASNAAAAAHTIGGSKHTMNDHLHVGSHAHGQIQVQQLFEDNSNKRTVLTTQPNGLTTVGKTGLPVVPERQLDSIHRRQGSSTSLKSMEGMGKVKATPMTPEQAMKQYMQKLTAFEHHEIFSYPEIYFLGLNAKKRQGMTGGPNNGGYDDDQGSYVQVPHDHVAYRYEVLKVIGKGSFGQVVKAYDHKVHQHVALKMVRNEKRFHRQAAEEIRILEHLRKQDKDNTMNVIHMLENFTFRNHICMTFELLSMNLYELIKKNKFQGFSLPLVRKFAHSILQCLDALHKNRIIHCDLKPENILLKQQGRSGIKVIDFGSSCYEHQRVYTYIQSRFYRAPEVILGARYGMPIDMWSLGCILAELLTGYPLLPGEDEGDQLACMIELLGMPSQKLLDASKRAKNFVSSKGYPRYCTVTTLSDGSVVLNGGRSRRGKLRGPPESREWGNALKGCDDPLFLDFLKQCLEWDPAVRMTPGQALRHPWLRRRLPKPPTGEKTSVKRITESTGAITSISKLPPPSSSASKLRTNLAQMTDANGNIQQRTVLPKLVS

[4] = target: T2, Dual specificity tyrosine-phosphorylation-regulated kinase 2 (Homo sapiens); conditions: at 10 µM
[5] = target: T3, Ephrin type-A receptor 1 (Homo sapiens) (UniProt P21709); conditions: at 1 µM
T3 sequence (whole entry): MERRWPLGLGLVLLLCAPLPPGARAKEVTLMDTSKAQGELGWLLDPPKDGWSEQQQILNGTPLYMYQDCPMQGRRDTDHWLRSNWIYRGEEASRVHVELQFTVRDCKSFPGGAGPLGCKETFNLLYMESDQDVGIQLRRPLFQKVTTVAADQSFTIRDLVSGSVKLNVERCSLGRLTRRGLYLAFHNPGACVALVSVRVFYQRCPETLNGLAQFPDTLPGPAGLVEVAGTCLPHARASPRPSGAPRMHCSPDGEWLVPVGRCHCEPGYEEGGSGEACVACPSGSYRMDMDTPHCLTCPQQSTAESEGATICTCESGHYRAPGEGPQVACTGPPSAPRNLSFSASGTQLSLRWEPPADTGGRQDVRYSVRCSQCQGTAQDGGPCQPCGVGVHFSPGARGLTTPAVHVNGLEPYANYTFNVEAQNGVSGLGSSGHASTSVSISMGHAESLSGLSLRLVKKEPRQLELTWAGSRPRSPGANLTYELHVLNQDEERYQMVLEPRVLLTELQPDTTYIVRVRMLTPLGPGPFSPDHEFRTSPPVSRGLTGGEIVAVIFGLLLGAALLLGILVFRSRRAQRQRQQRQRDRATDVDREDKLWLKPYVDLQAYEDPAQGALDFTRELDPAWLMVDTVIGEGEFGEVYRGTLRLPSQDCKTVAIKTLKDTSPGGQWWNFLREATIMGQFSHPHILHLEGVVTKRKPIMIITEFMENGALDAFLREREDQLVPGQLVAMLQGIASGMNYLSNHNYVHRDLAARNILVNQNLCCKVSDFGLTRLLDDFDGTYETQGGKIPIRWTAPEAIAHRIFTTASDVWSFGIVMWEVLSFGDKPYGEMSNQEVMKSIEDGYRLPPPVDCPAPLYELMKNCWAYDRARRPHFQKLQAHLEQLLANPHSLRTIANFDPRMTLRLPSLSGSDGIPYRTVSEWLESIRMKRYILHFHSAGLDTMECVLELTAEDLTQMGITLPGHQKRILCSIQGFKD

[6] = target: T3, Ephrin type-A receptor 1 (Homo sapiens); conditions: at 10 µM
[7] = target: Ephrin type-A receptor 2 (Homo sapiens) (UniProt P29317); conditions: at 1 µM
Sequence of Ephrin type-A receptor 2 (Homo sapiens) (P29317 whole entry): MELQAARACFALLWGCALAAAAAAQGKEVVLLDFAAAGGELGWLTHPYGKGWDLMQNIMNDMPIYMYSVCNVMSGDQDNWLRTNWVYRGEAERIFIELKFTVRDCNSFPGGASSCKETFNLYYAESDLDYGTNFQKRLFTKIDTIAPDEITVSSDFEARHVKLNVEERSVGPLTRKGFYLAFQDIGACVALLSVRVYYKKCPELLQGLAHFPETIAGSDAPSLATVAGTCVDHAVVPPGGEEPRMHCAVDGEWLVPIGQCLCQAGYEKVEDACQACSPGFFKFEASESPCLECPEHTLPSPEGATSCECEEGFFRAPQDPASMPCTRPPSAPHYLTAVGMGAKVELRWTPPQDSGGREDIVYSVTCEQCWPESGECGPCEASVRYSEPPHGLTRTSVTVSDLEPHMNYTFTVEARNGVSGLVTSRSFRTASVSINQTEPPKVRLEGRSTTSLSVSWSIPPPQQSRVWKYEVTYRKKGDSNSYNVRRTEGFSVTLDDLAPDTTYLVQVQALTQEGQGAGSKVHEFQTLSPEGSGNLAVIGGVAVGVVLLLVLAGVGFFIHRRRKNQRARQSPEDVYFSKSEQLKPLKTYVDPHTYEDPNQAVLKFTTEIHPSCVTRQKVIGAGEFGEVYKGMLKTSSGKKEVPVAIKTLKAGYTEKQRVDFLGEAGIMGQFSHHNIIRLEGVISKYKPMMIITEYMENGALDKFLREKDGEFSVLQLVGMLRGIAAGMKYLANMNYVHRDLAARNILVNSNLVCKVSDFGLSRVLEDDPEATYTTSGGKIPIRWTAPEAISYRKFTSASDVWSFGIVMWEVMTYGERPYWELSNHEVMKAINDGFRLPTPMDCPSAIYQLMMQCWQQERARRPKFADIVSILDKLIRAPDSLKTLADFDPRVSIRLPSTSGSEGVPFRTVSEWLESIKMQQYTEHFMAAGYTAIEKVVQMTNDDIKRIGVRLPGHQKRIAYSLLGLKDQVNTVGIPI

[8] = target: Ephrin type-A receptor 2 (Homo sapiens) (UniProt P29317); conditions: at 10 µM
[9] = target: T4, Ephrin type-A receptor 3 (Homo sapiens) (UniProt P29320); conditions: at 1 µM
T4 sequence (whole entry): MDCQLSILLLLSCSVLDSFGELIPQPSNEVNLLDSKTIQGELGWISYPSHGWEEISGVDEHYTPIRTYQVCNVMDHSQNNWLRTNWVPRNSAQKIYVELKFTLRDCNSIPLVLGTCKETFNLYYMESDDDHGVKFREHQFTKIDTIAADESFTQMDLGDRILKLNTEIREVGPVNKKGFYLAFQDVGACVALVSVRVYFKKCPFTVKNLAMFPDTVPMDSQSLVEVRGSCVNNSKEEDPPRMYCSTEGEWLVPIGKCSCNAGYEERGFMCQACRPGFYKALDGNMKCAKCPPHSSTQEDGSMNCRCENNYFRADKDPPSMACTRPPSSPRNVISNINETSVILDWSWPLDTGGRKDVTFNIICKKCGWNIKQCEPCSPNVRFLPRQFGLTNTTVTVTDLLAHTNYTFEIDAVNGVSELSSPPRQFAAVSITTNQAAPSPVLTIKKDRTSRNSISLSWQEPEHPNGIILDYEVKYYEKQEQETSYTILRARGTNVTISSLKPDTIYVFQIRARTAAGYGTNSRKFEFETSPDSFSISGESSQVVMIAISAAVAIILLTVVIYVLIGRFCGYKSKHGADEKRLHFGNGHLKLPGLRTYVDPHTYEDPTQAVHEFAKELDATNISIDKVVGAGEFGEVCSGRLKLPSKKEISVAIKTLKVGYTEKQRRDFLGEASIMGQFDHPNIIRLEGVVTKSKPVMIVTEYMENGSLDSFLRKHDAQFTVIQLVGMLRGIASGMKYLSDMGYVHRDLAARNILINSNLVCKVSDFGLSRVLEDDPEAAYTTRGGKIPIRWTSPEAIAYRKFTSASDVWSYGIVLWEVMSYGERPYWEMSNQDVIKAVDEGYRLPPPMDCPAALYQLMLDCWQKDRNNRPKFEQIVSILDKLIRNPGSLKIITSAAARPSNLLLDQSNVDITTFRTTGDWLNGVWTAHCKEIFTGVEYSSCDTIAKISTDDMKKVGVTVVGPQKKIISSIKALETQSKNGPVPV

[10] = target: T4, Ephrin type-A receptor 3 (Homo sapiens); conditions: at 10 µM
[11] = target: Ephrin type-A receptor 4 (Homo sapiens) (UniProt P54764); conditions: at 1 µM
Sequence of Ephrin type-A receptor 4 (Homo sapiens) (P54764 whole entry): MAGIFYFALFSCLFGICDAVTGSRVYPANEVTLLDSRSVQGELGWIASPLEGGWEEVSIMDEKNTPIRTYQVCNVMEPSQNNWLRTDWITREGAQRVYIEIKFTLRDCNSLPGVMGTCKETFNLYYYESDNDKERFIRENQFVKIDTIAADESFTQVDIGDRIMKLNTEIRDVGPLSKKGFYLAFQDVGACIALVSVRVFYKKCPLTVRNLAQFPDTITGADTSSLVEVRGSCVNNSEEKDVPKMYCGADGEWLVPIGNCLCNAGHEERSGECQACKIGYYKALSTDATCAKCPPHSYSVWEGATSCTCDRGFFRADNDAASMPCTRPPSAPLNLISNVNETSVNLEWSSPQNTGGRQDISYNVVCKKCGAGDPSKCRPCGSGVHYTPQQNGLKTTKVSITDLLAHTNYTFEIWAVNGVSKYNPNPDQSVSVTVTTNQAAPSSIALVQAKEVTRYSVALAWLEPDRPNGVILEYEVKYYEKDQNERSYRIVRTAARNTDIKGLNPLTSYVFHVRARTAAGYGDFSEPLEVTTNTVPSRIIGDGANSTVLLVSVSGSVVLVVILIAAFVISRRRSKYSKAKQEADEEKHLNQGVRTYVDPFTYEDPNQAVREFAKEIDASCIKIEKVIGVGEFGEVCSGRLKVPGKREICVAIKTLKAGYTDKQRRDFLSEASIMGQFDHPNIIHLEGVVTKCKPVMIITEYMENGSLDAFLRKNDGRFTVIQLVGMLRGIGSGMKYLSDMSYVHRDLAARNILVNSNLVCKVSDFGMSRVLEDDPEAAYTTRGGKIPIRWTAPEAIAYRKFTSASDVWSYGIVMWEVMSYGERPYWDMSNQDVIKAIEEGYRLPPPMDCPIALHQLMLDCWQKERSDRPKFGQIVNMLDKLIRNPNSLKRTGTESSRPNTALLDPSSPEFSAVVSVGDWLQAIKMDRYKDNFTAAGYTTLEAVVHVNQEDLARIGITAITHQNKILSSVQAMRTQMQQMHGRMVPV

[12] = target: Ephrin type-A receptor 4 (Homo sapiens) (UniProt P54764); conditions: at 10 µM
[13] = target: Ephrin type-A receptor 5 (Homo sapiens) (UniProt P54756); conditions: at 1 µM
Sequence of Ephrin type-A receptor 5 (Homo sapiens) (P54756 whole entry): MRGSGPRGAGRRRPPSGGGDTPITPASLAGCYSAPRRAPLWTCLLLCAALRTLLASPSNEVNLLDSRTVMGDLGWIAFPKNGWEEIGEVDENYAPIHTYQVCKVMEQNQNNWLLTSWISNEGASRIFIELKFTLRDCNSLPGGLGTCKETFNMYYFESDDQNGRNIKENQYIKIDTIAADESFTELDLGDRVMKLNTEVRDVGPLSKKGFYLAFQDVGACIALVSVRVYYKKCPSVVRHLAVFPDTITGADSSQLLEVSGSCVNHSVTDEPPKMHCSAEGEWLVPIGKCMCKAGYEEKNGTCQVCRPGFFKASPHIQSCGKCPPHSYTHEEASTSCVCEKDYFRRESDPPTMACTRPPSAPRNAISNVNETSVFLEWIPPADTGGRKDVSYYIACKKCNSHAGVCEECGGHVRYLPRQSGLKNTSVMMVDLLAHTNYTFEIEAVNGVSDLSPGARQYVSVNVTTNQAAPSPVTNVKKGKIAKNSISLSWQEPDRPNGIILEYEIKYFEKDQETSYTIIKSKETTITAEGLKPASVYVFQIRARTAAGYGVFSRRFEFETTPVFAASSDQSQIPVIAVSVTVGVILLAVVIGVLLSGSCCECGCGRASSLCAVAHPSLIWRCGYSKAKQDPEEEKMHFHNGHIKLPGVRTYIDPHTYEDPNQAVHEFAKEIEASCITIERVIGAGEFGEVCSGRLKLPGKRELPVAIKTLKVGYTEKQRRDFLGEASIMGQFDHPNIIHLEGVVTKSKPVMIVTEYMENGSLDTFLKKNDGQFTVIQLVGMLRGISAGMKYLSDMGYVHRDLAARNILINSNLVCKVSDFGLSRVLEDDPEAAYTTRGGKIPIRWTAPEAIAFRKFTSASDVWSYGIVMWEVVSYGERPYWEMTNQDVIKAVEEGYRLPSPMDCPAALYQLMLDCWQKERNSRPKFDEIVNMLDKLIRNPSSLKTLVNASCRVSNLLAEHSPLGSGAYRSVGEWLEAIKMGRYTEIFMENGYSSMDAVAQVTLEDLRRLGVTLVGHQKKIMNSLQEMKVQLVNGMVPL

[14] = target: Ephrin type-A receptor 5 (Homo sapiens) (UniProt P54756); conditions: at 10 µM
[15] = target: Ephrin type-A receptor 7 (Homo sapiens) (UniProt Q15375); conditions: at 1 µM
Sequence of Ephrin type-A receptor 7 (Homo sapiens) (Q15375 28-998 limits assumed): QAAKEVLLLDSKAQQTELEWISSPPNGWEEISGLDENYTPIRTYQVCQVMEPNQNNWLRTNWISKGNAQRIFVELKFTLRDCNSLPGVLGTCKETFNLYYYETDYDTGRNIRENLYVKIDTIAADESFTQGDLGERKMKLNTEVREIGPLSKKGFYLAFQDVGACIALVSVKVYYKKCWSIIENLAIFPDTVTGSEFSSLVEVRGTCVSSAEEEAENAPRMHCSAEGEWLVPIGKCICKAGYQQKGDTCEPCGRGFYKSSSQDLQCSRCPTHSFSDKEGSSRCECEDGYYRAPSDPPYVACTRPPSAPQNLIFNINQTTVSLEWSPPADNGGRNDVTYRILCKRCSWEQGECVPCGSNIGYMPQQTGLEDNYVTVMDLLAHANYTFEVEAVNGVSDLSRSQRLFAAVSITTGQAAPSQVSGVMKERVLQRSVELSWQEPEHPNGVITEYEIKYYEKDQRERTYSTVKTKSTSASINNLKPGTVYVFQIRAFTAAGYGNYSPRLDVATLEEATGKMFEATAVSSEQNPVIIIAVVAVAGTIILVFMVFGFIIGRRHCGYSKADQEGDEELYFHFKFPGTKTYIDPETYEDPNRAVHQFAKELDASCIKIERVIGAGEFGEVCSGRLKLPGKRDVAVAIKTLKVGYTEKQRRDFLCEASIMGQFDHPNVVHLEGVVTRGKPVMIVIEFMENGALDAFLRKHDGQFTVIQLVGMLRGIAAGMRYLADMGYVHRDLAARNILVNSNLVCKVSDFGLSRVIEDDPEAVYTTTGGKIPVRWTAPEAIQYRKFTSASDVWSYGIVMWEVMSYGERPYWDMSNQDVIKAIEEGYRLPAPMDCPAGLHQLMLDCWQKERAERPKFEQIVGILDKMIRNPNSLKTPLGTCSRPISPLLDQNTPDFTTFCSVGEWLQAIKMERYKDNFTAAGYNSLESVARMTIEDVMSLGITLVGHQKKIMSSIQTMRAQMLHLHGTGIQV

[16] = target: Ephrin type-A receptor 7 (Homo sapiens) (UniProt Q15375); conditions: at 10 µM
[17] = target: T5, Ephrin type-A receptor 8 (Homo sapiens) (UniProt P29322); conditions: at 1 µM
T5 sequence (whole entry): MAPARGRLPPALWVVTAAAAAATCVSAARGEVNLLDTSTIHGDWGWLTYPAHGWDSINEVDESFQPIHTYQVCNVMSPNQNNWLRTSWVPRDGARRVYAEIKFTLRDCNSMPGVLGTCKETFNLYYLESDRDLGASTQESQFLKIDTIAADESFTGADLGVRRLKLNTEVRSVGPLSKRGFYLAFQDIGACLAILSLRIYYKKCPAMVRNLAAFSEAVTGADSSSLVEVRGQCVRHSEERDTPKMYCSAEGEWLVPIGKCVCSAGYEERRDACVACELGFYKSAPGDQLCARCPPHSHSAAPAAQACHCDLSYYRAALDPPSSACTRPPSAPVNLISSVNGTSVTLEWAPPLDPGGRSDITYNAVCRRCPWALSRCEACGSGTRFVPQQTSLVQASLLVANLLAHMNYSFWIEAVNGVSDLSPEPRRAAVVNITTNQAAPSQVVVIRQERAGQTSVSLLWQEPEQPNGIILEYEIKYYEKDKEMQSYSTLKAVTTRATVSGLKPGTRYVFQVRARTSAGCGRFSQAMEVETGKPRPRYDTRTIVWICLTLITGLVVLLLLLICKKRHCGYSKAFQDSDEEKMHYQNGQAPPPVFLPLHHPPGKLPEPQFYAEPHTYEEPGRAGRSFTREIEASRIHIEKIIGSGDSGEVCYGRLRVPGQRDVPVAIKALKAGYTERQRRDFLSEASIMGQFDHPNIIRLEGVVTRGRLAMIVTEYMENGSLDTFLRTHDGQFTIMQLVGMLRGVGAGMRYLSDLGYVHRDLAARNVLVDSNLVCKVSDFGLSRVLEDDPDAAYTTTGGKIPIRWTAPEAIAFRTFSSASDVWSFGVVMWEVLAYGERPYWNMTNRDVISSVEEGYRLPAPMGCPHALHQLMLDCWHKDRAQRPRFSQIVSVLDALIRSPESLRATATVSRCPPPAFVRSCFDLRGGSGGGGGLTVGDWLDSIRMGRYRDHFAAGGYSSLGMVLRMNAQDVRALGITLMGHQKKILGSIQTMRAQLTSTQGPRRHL

[18] = target: T5, Ephrin type-A receptor 8 (Homo sapiens); conditions: at 10 µM
[19] = target: T6, Ephrin type-B receptor 1 (Homo sapiens) (UniProt P54762); conditions: at 1 µM
T6 sequence (whole entry): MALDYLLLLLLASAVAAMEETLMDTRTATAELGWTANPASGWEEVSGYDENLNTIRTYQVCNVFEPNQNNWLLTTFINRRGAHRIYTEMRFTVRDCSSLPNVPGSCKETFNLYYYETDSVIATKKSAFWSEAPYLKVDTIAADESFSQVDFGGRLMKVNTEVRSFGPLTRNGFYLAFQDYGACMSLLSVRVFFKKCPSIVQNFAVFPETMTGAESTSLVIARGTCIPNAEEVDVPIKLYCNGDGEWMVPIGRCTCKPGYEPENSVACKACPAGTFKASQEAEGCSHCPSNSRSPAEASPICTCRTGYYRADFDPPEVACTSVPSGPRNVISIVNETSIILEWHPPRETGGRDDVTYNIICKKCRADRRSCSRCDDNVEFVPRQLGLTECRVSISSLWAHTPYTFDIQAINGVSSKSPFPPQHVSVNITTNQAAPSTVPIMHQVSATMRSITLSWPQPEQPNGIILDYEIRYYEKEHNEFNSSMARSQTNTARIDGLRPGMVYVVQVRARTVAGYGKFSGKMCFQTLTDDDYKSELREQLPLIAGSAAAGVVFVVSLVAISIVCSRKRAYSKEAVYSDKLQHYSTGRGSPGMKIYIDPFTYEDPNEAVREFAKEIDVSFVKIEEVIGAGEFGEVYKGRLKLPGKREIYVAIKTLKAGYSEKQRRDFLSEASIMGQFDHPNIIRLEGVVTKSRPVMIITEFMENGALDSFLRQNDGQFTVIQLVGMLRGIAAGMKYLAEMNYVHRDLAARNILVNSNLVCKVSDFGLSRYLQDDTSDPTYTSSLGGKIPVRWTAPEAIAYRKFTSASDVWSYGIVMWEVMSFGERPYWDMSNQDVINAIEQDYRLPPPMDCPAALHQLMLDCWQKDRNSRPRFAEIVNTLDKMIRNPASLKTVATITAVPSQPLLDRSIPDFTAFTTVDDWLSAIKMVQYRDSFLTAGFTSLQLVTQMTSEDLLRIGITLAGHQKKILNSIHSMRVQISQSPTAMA

CC(C)[C@H](CO)Nc1nc(Nc2cccc(Cl)c2)c2ncn(C(C)C)c2n1
residual activity [1]: 116%
residual activity [2]: 92%
residual activity [3]: 99%
residual activity [4]: 86%
residual activity [5]: 69%
residual activity [6]: 14%
residual activity [7]: 69%
residual activity [8]: 27%
residual activity [9]: 86%
residual activity [10]: 31%
residual activity [11]: 95%
residual activity [12]: 47%
residual activity [13]: 83%
residual activity [14]: 14%
residual activity [15]: 76%
residual activity [16]: 28%
residual activity [17]: 85%
residual activity [18]: 46%
residual activity [19]: 63%

O=C1c2ccccc2-c2nc3nnnn3nc21
residual activity [1]: 108%
residual activity [2]: 114%
residual activity [3]: 101%
residual activity [4]: 100%
residual activity [5]: 100%
residual activity [6]: 123%
residual activity [7]: 107%
residual activity [8]: 116%
residual activity [11]: 115%
residual activity [12]: 102%
residual activity [13]: 115%
residual activity [14]: 124%
